Measured values: publication PMC7862700, “An all-to-all approach to the identification of sequence-specific readers for epigenetic DNA modifications on cytosine”

Assays:
Test in all cases: DAPPL (digital affinity profiling via proximity ligation, sequencing); 10 mM Tris-HCl pH 7.5, 50 mM NaCl, 1 mM DTT, 4% glycerol, room temperature, 30 min; GST-TFs on glutathione beads, 16-mer random dsDNA library, 0.1% formaldehyde crosslink after washing; high values mean tight binding
FLI1 = target: T1, FLI1 (Homo sapiens, UniProt Q01543 1-452); conditions: protein: recombinant; tags: N-terminal GST; dsDNA, one strand shown
T1 sequence: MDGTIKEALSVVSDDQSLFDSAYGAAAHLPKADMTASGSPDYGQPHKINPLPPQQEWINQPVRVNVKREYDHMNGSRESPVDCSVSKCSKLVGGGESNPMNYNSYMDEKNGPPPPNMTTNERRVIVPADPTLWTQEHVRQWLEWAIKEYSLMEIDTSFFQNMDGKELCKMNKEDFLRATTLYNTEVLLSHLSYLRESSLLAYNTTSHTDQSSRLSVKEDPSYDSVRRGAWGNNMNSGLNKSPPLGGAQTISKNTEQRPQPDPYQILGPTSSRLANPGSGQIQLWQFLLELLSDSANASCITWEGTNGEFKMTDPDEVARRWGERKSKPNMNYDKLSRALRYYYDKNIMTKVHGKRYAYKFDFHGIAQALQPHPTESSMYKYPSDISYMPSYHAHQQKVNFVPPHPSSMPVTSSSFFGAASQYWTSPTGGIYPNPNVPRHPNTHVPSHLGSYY
How it was run: (§1)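 Sequencing on an Illumina NextSeq500 followed washing, crosslinking with 0.1% formaldehyde, proximity ligation (BsaI/T4 ligase, 1 h, 37 °C) and PCR amplification of pools that had been incubated for 30 min at room temperature with 200 nmole of a random double-stranded 16-mer DNA library in Tris/NaCl/DTT/glycerol buffer. Each pool held DNA-barcoded human transcription factors, expressed in yeast as GST fusions and captured on glutathione beads, plus a tag-only sample. Binding signal is a hexamer's read frequency for a factor divided by its frequency in the tag-only sample.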

ELK1 = target: T2, ELK1 (Homo sapiens, UniProt P19419 1-428); conditions: protein: recombinant; tags: N-terminal GST; dsDNA, one strand shown
T2 sequence: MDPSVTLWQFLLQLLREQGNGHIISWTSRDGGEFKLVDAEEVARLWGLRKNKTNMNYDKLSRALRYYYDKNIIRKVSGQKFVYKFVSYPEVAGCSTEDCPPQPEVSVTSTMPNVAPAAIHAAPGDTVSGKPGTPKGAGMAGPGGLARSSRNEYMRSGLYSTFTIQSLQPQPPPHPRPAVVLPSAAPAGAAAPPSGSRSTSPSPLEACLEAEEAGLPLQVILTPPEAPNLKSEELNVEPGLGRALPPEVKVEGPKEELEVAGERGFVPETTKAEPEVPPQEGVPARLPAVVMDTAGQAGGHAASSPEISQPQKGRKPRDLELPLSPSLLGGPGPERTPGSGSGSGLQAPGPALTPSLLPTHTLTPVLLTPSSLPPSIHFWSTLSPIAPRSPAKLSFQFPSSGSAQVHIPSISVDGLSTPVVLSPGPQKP
How it was run: as §1

GABPA = target: T3, GABPA (Homo sapiens, UniProt Q06546 1-454); conditions: protein: recombinant; tags: N-terminal GST; dsDNA, one strand shown
T3 sequence: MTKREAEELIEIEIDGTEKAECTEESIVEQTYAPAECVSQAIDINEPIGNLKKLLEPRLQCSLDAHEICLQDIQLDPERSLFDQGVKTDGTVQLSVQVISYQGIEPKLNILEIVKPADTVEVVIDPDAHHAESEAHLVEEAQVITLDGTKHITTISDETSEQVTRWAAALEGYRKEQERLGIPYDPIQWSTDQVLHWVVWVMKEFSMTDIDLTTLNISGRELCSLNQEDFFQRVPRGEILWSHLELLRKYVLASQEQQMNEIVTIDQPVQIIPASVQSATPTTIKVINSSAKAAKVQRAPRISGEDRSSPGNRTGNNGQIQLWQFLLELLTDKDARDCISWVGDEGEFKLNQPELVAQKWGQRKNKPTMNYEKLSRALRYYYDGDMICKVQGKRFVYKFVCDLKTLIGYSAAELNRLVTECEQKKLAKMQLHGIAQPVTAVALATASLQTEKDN
How it was run: as §1

ERG = target: T4, ERG (Homo sapiens, UniProt P11308 1-479); conditions: protein: recombinant; tags: N-terminal GST; dsDNA, one strand shown
T4 sequence: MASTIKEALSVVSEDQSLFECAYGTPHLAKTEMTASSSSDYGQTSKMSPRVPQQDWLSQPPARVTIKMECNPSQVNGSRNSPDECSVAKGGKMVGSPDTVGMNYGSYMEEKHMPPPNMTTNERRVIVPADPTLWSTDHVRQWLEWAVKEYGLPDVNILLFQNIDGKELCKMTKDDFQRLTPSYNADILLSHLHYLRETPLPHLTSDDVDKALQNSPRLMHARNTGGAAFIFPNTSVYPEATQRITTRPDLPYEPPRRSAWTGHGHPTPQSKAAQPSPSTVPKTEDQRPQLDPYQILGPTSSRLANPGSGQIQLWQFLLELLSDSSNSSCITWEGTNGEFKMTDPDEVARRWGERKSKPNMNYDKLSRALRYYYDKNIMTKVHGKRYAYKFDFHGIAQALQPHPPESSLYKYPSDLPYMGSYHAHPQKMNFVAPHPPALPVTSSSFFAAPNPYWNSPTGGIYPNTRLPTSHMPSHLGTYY
How it was run: as §1

ELF1 = ELF1 (Homo sapiens, UniProt P32519 1-619); conditions: protein: recombinant; tags: N-terminal GST; dsDNA, one strand shown
Sequence of ELF1 (P32519 whole entry): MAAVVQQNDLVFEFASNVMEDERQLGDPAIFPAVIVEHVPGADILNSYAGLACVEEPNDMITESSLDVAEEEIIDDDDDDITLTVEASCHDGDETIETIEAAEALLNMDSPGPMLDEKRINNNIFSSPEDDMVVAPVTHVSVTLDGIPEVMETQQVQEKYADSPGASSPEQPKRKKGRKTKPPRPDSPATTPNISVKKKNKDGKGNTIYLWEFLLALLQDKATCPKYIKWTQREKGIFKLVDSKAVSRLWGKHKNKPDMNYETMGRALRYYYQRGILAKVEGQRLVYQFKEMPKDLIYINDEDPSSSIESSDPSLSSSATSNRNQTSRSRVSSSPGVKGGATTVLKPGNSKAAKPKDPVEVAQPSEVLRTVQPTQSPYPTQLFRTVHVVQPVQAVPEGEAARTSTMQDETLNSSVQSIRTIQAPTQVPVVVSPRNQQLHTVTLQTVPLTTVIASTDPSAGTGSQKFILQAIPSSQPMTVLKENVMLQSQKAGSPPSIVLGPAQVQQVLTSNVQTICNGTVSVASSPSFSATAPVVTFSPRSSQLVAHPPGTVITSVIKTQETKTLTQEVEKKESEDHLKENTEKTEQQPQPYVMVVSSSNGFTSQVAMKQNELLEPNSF
How it was run: as §1

EHF = target: T5, EHF (Homo sapiens, UniProt Q9NZC4 1-300); conditions: protein: recombinant; tags: N-terminal GST; dsDNA, one strand shown
T5 sequence: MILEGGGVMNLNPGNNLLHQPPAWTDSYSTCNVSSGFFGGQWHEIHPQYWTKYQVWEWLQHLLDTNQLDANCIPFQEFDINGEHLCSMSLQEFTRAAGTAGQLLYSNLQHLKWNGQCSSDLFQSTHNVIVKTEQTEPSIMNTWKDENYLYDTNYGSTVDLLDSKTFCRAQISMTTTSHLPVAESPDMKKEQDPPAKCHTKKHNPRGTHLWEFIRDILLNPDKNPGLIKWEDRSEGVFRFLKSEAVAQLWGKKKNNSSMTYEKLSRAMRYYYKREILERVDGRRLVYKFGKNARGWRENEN
How it was run: as §1

SPI1 = SPI1 (Homo sapiens, UniProt P17947 1-270); conditions: protein: recombinant; tags: N-terminal GST; dsDNA, one strand shown
How it was run: as §1

SPIB = SPIB (Homo sapiens, UniProt Q01892 1-262); conditions: protein: recombinant; tags: N-terminal GST; dsDNA, one strand shown
Sequence of SPIB (Q01892 whole entry): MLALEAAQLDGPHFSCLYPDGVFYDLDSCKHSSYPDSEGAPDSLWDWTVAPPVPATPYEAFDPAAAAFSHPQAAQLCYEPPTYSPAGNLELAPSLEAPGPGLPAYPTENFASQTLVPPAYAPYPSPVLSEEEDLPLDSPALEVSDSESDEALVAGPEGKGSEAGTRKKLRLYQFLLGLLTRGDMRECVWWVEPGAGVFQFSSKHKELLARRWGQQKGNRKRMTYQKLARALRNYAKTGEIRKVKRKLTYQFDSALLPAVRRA
How it was run: as §1

ELK3 = target: T6, ELK3 (Homo sapiens, UniProt P41970 1-407); conditions: protein: recombinant; tags: N-terminal GST; dsDNA, one strand shown
T6 sequence: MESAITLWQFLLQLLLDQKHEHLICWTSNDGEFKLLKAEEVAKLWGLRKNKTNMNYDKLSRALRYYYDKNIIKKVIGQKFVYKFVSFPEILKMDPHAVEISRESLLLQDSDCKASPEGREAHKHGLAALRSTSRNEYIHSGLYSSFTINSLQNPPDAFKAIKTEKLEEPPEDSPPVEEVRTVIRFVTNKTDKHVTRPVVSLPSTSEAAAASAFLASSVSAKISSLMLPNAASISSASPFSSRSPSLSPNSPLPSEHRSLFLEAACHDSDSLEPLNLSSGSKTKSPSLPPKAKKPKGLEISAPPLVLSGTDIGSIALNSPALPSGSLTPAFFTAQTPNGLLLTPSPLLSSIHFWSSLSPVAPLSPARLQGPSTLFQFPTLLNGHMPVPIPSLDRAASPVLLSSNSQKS
How it was run: as §1

FEV = target: T7, FEV (Homo sapiens, UniProt Q99581 1-238); conditions: protein: recombinant; tags: N-terminal GST; dsDNA, one strand shown
T7 sequence: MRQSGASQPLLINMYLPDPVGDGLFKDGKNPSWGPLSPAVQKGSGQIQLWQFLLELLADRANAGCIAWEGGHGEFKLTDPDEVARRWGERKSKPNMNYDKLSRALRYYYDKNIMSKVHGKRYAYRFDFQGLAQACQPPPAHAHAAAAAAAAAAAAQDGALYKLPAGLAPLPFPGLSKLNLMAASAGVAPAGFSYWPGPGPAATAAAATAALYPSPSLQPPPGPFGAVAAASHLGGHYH
How it was run: as §1

ETV5 = ETV5 (Homo sapiens, UniProt P41161 1-510); conditions: protein: recombinant; tags: N-terminal GST; dsDNA, one strand shown
Sequence of ETV5 (P41161 whole entry): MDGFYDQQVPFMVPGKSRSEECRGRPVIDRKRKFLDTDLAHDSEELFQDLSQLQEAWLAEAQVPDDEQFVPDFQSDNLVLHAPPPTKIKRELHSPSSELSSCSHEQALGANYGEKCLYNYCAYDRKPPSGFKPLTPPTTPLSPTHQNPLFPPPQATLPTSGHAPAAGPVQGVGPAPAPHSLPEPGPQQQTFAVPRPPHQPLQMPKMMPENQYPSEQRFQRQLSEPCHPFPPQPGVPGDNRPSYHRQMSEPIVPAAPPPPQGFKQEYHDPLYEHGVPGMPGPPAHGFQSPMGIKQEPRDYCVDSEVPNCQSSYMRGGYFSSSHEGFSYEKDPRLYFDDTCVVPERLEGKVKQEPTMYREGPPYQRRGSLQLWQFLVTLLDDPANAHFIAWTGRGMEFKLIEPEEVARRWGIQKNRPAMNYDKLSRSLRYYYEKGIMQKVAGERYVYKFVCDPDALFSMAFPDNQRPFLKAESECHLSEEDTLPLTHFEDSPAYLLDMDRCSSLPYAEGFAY
How it was run: as §1

HSF1 = HSF1 (Homo sapiens, UniProt Q00613 1-529); conditions: protein: recombinant; tags: N-terminal GST; chain copies: 3; dsDNA, one strand shown
Sequence of HSF1 (Q00613 whole entry): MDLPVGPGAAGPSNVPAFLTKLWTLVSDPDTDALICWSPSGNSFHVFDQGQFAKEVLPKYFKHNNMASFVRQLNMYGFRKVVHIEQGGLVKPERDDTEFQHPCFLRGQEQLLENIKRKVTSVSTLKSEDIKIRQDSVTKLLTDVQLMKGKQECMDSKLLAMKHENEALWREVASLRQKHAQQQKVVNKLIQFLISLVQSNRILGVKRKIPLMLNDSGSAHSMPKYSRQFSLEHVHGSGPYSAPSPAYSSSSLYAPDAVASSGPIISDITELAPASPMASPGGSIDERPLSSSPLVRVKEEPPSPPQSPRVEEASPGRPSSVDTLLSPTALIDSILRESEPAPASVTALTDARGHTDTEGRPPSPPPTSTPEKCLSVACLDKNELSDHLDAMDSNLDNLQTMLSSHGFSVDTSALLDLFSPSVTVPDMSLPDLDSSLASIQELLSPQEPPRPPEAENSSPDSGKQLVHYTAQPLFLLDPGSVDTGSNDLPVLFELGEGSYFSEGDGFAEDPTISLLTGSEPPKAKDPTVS
How it was run: as §1

SPIC = target: T8, SPIC (Homo sapiens, UniProt Q8N5J4 1-248); conditions: protein: recombinant; tags: N-terminal GST; dsDNA, one strand shown
T8 sequence: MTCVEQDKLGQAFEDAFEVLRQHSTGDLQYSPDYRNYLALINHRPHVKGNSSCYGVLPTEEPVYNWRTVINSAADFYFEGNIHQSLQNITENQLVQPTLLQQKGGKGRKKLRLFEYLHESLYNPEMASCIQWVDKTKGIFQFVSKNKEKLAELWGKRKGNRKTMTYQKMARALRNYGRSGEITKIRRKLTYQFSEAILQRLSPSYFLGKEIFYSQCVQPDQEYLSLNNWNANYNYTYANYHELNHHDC
How it was run: as §1

ELF4 = ELF4 (Homo sapiens, UniProt Q99607 1-663); conditions: protein: recombinant; tags: N-terminal GST; dsDNA, one strand shown
Sequence of ELF4 (Q99607 whole entry): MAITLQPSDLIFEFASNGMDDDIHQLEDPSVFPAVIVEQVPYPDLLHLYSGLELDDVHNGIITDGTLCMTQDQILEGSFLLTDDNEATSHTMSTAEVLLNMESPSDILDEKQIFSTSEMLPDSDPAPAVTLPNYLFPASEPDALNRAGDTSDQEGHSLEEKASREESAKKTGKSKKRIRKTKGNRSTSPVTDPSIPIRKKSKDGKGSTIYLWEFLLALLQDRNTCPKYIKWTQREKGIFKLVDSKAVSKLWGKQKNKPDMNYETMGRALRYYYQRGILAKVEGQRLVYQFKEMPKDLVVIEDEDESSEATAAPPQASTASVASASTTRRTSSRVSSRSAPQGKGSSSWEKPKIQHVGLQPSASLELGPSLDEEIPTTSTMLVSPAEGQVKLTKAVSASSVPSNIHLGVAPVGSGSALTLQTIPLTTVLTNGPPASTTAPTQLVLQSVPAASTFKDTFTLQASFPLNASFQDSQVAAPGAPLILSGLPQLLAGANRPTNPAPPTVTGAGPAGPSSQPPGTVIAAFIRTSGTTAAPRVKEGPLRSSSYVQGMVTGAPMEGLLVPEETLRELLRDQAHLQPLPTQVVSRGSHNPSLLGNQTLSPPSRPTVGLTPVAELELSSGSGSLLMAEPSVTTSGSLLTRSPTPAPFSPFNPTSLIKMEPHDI
How it was run: as §1

ELK4 = target: T9, ELK4 (Homo sapiens, UniProt P28324-2 1-405); conditions: protein: recombinant; tags: N-terminal GST; dsDNA, one strand shown
T9 sequence: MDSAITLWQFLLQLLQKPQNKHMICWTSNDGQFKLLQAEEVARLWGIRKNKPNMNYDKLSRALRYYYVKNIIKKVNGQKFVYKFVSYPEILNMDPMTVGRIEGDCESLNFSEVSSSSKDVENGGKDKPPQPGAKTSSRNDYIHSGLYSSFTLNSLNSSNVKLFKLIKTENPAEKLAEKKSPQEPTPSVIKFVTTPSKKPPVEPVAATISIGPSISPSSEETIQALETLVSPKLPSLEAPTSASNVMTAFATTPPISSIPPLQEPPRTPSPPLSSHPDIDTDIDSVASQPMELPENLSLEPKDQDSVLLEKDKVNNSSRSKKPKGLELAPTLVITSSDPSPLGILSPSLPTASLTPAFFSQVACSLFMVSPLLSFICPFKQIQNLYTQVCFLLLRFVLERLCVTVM
How it was run: as §1

ETV2 = target: T10, ETV2 (Homo sapiens, UniProt O00321 1-342); conditions: protein: recombinant; tags: N-terminal GST; dsDNA, one strand shown
T10 sequence: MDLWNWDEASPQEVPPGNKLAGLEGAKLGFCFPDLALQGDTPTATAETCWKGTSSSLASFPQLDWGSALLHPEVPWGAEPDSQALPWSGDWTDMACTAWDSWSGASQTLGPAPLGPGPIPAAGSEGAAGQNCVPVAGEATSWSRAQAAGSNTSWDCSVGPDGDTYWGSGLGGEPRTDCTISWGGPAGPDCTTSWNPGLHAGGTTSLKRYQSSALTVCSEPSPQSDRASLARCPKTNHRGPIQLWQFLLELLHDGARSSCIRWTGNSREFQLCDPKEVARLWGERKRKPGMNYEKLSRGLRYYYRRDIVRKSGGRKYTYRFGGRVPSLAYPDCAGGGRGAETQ
How it was run: as §1

ELF3 = target: T11, ELF3 (Homo sapiens, UniProt P78545 1-371); conditions: protein: recombinant; tags: N-terminal GST; dsDNA, one strand shown
T11 sequence: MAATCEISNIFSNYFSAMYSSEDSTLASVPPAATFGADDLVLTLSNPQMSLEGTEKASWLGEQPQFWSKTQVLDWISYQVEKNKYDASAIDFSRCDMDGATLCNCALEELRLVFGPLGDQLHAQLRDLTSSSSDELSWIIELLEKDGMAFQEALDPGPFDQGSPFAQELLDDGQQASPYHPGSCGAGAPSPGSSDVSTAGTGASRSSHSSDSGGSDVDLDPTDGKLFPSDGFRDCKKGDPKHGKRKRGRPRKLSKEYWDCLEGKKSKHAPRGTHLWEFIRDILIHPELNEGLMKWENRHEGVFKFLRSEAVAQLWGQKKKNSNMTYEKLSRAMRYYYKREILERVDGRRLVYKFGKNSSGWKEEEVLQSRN
How it was run: as §1

CRX = CRX (Homo sapiens, UniProt O43186 1-299); conditions: protein: recombinant; tags: N-terminal GST; dsDNA, one strand shown
Sequence of CRX (O43186 whole entry): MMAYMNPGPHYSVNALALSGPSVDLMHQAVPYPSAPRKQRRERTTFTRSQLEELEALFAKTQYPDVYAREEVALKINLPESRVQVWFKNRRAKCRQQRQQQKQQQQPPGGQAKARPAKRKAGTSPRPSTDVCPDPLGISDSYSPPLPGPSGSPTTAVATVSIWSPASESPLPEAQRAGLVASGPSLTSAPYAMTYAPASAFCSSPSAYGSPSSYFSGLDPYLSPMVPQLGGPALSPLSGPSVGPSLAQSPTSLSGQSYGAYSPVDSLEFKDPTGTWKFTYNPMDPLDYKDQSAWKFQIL
How it was run: as §1

ETV1 = ETV1 (Homo sapiens, UniProt P50549 1-477); conditions: protein: recombinant; tags: N-terminal GST; dsDNA, one strand shown
Sequence of ETV1 (P50549 whole entry): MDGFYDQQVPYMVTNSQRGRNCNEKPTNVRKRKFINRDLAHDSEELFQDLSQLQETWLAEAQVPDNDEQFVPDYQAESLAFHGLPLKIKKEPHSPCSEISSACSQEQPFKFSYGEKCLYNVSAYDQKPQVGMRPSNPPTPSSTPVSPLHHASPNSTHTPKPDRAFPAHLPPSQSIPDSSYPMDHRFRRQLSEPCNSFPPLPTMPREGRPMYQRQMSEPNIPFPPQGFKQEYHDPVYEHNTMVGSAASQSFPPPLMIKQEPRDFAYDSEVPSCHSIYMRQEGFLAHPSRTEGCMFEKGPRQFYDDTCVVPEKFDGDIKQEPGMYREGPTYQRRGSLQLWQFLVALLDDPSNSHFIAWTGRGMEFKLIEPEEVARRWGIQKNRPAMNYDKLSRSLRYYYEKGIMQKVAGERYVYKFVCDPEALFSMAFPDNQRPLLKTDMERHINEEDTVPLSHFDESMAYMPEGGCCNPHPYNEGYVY
How it was run: as §1

ATTGTA
binding signal (FLI1): 1.22 fold enrichment (6-mer frequency, TF over GST control)
binding signal (ELK1): 1.33 fold enrichment (6-mer frequency, TF over GST control)
binding signal (GABPA): 1.17 fold enrichment (6-mer frequency, TF over GST control)
binding signal (ERG): 1.19 fold enrichment (6-mer frequency, TF over GST control)
binding signal (ELF1): 1.24 fold enrichment (6-mer frequency, TF over GST control)
binding signal (EHF): 1.22 fold enrichment (6-mer frequency, TF over GST control)
binding signal (SPI1): 1.09 fold enrichment (6-mer frequency, TF over GST control)
binding signal (SPIB): 1.24 fold enrichment (6-mer frequency, TF over GST control)
binding signal (ELK3): 1.27 fold enrichment (6-mer frequency, TF over GST control)
binding signal (FEV): 1.19 fold enrichment (6-mer frequency, TF over GST control)
binding signal (ETV5): 1.19 fold enrichment (6-mer frequency, TF over GST control)
binding signal (HSF1): 1.16 fold enrichment (6-mer frequency, TF over GST control)
binding signal (SPIC): 1.18 fold enrichment (6-mer frequency, TF over GST control)
binding signal (ELF4): 1.24 fold enrichment (6-mer frequency, TF over GST control)
binding signal (ELK4): 1.21 fold enrichment (6-mer frequency, TF over GST control)
binding signal (ETV2): 1.29 fold enrichment (6-mer frequency, TF over GST control)
binding signal (ELF3): 1.17 fold enrichment (6-mer frequency, TF over GST control)
binding signal (CRX): 1.28 fold enrichment (6-mer frequency, TF over GST control)
binding signal (ETV1): 1.21 fold enrichment (6-mer frequency, TF over GST control)
